{
  "source": "PubChem BioAssay AID1851",
  "about": "(National Center for Advancing Translational Sciences (NCATS), 2009)",
  "note": "Hit rate of the full screen: of about 16,000 compounds, about 2,600 (16%) were called active. Inconclusive results (about 20%) are left out. A selection follows. A number with no mark means an inactive call. The call rests on the fitted dose curve; in most records, active means well fitted curve in the direction sought with a large enough effect; inconclusive means small, poorly fitted or top-dose-only effect, or effect the other way; inactive means no such curve, though single readings can be large or run the other way. On the % scale 0 is the no-effect control and ±100 the full control effect.",
  "data": [
    {"target": "Cytochrome P450 2D6 (Homo sapiens) (UniProt P10635)", "sequence (P10635 whole entry, looked up)": "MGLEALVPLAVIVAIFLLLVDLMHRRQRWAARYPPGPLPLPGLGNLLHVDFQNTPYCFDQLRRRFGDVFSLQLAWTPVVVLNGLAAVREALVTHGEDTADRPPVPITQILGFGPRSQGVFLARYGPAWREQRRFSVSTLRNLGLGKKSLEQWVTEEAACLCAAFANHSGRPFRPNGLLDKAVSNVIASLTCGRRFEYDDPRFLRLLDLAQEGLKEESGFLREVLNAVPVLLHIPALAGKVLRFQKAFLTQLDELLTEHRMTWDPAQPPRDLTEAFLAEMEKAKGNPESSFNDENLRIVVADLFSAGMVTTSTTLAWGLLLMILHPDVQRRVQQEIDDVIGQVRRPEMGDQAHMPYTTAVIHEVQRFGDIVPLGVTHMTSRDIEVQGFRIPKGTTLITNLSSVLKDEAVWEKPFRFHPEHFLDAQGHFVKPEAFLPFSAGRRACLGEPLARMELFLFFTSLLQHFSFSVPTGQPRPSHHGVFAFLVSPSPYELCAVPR", "test": "Cytochrome panel assay with activity outcomes", "settings": "recombinant CYP, pro-luciferin dealkylation, luminescence, p450-cyp2d6; series mostly up to 57.1 µM; activity, negative = inhibition: at the top concentration", "values": [
      {"smiles": "Cc1ccccc1-c1cc(C(=O)n2cccn2)c2cc(Cl)ccc2n1", "activity, negative = inhibition": "-13.5%"},
      {"smiles": "CC[C@H]1CC[C@H]2[C@@H]3CC=C4C[C@H](OC(C)=O)[C@@H](N)C[C@@]4(C)[C@H]3CC[C@@]12C", "activity, negative = inhibition": "-4.19% [at 11.4 µM]"},
      {"smiles": "CCN1CCCC1CNC(=O)CCNC(=O)c1cc(OC)c(OC)c(OC)c1", "note": "(stereo not drawn)", "activity, negative = inhibition": "12.3%"},
      {"smiles": "CCOC(=O)N1CCN(C(=O)CSCc2nc(-c3ccccc3F)oc2C)CC1", "activity, negative = inhibition": "6.39%"},
      {"smiles": "CC1CCCC(NC(=O)CCn2c(=O)oc3ccccc32)C1C", "note": "(stereo not drawn)", "activity, negative = inhibition": "-7.45%"},
      {"smiles": "Cc1nc(NC(=O)c2ccccc2)sc1-c1csc(Nc2ccc(Cl)cc2)n1", "activity, negative = inhibition": "-21.7%"},
      {"smiles": "O=C1c2ccccc2C(=O)N1CC1c2ccccc2CCN1S(=O)(=O)c1ccccc1", "note": "(stereo not drawn)", "activity, negative = inhibition": "-14.8%"},
      {"smiles": "Cc1nc(C(=O)Nc2cccc(Cl)c2Cl)nn1-c1cc(OC(C)C)c(Cl)cc1Cl", "activity, negative = inhibition": "10.4%"},
      {"smiles": "CC(C)NC[C@@H](O)c1ccc(O)c2ncccc12", "activity, negative = inhibition": "-18.5% [at 11.4 µM]"},
      {"smiles": "CCSc1ncnc2c1sc1nc(-c3ccco3)c3c(c12)CC(C)(C)OC3", "activity, negative = inhibition": "-3.51%"},
      {"smiles": "Oc1[nH]c2ccccc2c1N=Nc1ccc(C(F)(F)F)cn1", "activity, negative = inhibition": "-2.34%"},
      {"smiles": "COc1ccc(CCC(C)NC2C3CC4CC(C3)CC2C4)cc1", "note": "(stereo not drawn)", "AC50": "3.55 µM (active)"},
      {"smiles": "CC(C)(C)c1cc2cccnc2n1Cc1cccc(F)c1", "AC50": "1.26 µM (active)"},
      {"smiles": "COC(=O)c1cccc(NC(=O)/C=C/c2cccc([N+](=O)[O-])c2)c1", "activity, negative = inhibition": "-0.318%"},
      {"smiles": "COc1ccccc1CNc1cc(-c2ccccc2OC)ncn1", "AC50": "20 µM (active)"},
      {"smiles": "Cc1cccc(NC(=O)Cn2c(=O)oc3ccccc32)c1", "AC50": "3.16 µM (active)"},
      {"smiles": "CCn1c(C)c(C)c2cc(C(=O)Nc3cccc(Cl)c3)ccc21", "activity, negative = inhibition": "-26.9%"},
      {"smiles": "c1ccn(-c2ccc(N3CCOCC3)cc2)c1", "activity, negative = inhibition": "-19.4%"},
      {"smiles": "Fc1ccc(Nc2ncncc2-c2ccoc2)cc1", "AC50": "inactive"},
      {"smiles": "COC(=O)N1CCC2(CCN(C(=O)NC(C)C)CC2)CC1", "activity, negative = inhibition": "-13.5%"},
      {"smiles": "Cc1ccc(/C=N/NC(=O)Cn2nccc2C)o1", "activity, negative = inhibition": "-1.83%"},
      {"smiles": "Clc1ccc(-c2cc3ccccc3[nH]2)cc1", "activity, negative = inhibition": "-18.3%"},
      {"smiles": "O=C(O)NCc1ccccc1", "note": "(tested in a mixture with another compound)", "AC50": "3.98 µM (active)"},
      {"smiles": "COCCNC(=O)c1onc(CSc2ccc(Cl)cc2)c1C(=O)O", "activity, negative = inhibition": "-14%"},
      {"smiles": "O=C1CCCC=C1[C@@H](O)COCc1ccccc1", "activity, negative = inhibition": "-20.2% [at 11.4 µM]"},
      {"smiles": "COc1ccc(-n2c(=O)c(-c3cc(F)cc(F)c3)nc3cncnc32)cc1", "activity, negative = inhibition": "4.13%"},
      {"smiles": "COc1ccc(N2C(=O)NC3CC2(C)Oc2ccccc23)cc1OC", "note": "(stereo not drawn)", "activity, negative = inhibition": "-0.582%"},
      {"smiles": "COc1ccc(Cc2nnc(NC(=O)CSc3ccc(C)cc3)s2)cc1OC", "activity, negative = inhibition": "-12%"},
      {"smiles": "Cc1cc(C)n(Cc2ccc(NC(=O)c3ccc(COc4ccccc4Br)cc3)cc2)n1", "activity, negative = inhibition": "-11.6%"},
      {"smiles": "CN(C)CCOC(=O)c1ccc(N)cc1", "activity, negative = inhibition": "11.9% [at 11.4 µM]"},
      {"smiles": "COC(=O)c1cc(=O)[nH]c(=O)[nH]1", "activity, negative = inhibition": "-4.62% [at 11.4 µM]"},
      {"smiles": "N#Cc1cccc(-c2cc(NCc3ccccc3)ncn2)c1", "activity, negative = inhibition": "-10.1%"},
      {"smiles": "CCCOc1ccc(C(=O)NNC(=S)NC(=O)c2cc(-c3ccccc3)nc3ccccc23)cc1", "activity, negative = inhibition": "3.87%"},
      {"smiles": "O=C(NCc1ccccc1)c1ccc(Cl)cc1[N+](=O)[O-]", "activity, negative = inhibition": "-27.1%"},
      {"smiles": "CC(Sc1ccc2c(c1)OCCO2)C(=O)Nc1ncc(Cl)cc1Cl", "note": "(stereo not drawn)", "AC50": "12.6 µM (active)"},
      {"smiles": "COc1cc(Cn2cnnn2)ccc1O", "activity, negative = inhibition": "-11.4%"},
      {"smiles": "CC(=O)N1CCC2(CC1)CCN(C(c1ccccc1)c1ccccc1)CC2", "AC50": "7.94 µM (active)"},
      {"smiles": "CN(C)c1ccc(N=C/C=C2\\N(C)c3ccccc3C2(C)C)cc1", "AC50": "2.24 µM (active)"},
      {"smiles": "Oc1cc2c(c(Cl)c1O)CCNC[C@H]2c1ccccc1", "AC50": "10 µM (active)"},
      {"smiles": "Cc1ccc(CNCC(O)(c2ccc(F)cc2)c2ccc(F)cc2)cc1", "AC50": "1 µM (active)"},
      {"smiles": "O=S(=O)(c1ccccc1)N1N=C(c2cccs2)CC1c1ccc(Br)cc1", "note": "(stereo not drawn)", "AC50": "1.12 µM (active)"},
      {"smiles": "CCc1nnc(NC(=O)CSc2nc3cc4c(cc3cc2C)OCCO4)s1", "activity, negative = inhibition": "-3.67%"},
      {"smiles": "CN(C)C(=O)c1ccc(-c2nc(NC3CCNCC3)c3ccccc3n2)cc1", "activity, negative = inhibition": "-2.47%"},
      {"smiles": "CCCCC(=O)NC(Nc1cc(C)ccn1)(C(=O)OCC)C(F)(F)F", "note": "(stereo not drawn)", "activity, negative = inhibition": "-6.47%"},
      {"smiles": "COc1cc(C2C(C#N)=C(N)OC3=C2C(=O)CCC3)cc(OC)c1OC(=O)N1CCOCC1", "note": "(stereo not drawn)", "activity, negative = inhibition": "3.07%"},
      {"smiles": "Cc1cc2ncn(/N=C/c3ccc([N+](=O)[O-])o3)c2cc1C", "activity, negative = inhibition": "-17.6%"},
      {"smiles": "Cc1ccccc1-c1nc(N2CCOCC2)c2ccccc2n1", "activity, negative = inhibition": "-2.84%"},
      {"smiles": "Cc1cc(C(=O)OCC(=O)NCCC(C)C)c2ccccc2n1", "activity, negative = inhibition": "-7.33%"}
    ]}
  ]
}
